Experimental data as given in PMC7862700, “An all-to-all approach to the identification of sequence-specific readers for epigenetic DNA modifications on cytosine”.

Assays:
Assay in all cases: DAPPL (digital affinity profiling via proximity ligation, sequencing); 10 mM Tris-HCl pH 7.5, 50 mM NaCl, 1 mM DTT, 4% glycerol, room temperature, 30 min; GST-TFs on glutathione beads, 16-mer random dsDNA library, 0.1% formaldehyde crosslink after washing; high values mean tight binding
Conditions in all cases: protein: recombinant; tags: N-terminal GST; dsDNA, one strand shown
FEV = target: T1, FEV (Homo sapiens, UniProt Q99581 1-238)
T1 sequence: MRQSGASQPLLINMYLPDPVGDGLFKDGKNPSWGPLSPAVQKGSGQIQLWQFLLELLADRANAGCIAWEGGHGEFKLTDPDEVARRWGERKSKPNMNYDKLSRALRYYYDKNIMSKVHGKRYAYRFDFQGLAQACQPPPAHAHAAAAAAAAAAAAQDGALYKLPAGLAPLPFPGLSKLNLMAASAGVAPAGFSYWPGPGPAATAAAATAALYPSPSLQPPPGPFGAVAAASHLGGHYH
Procedure, shortened: (§1)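 The binding signal reported is, for every hexamer, its read frequency for a factor over its read frequency for the tag-only sample. Reads came from pools of yeast-expressed, GST-fused human transcription factors on glutathione beads, barcoded with DNA and mixed with that sample, which were incubated with 200 nmole of a random double-stranded 16-mer DNA library in Tris/NaCl/DTT/glycerol buffer at room temperature for 30 min. After washing, the pools were crosslinked with 0.1% formaldehyde, proximity-ligated with BsaI/T4 ligase for 1 h at 37 °C, PCR-amplified and sequenced on an Illumina NextSeq500.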

ETV5 = ETV5 (Homo sapiens, UniProt P41161 1-510)
Procedure, shortened: as §1

SPIC = target: T2, SPIC (Homo sapiens, UniProt Q8N5J4 1-248)
T2 sequence: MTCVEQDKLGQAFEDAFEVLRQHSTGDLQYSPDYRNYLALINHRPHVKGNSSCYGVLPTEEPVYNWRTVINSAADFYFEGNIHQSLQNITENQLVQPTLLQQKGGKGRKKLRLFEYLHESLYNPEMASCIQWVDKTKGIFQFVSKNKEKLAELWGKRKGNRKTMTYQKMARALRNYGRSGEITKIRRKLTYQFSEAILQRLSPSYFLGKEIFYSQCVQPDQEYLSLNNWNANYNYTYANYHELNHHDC
Procedure, shortened: as §1

ELF4 = ELF4 (Homo sapiens, UniProt Q99607 1-663)
Procedure, shortened: as §1

ELK4 = target: T3, ELK4 (Homo sapiens, UniProt P28324-2 1-405)
T3 sequence: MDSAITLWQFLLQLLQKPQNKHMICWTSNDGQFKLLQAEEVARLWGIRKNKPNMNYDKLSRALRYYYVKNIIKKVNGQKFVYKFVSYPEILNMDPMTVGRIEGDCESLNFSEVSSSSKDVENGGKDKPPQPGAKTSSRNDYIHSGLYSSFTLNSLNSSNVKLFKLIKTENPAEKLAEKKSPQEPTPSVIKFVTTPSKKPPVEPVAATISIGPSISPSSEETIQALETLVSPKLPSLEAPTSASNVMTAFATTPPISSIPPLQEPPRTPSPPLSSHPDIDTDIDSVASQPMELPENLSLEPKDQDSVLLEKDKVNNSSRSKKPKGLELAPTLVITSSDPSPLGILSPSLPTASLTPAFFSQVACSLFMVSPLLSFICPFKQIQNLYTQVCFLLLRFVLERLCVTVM
Procedure, shortened: as §1

ETV2 = target: T4, ETV2 (Homo sapiens, UniProt O00321 1-342)
T4 sequence: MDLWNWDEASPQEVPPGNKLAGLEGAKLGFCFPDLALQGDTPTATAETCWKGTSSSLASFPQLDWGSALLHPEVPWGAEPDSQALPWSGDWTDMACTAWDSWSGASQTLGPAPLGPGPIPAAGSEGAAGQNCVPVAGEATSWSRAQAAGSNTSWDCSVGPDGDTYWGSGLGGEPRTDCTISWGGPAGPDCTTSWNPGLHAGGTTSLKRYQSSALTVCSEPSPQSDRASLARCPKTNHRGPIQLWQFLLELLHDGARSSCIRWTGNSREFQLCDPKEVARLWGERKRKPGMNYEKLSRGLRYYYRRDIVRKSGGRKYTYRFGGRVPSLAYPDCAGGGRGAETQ
Procedure, shortened: as §1

ELF3 = target: T5, ELF3 (Homo sapiens, UniProt P78545 1-371)
T5 sequence: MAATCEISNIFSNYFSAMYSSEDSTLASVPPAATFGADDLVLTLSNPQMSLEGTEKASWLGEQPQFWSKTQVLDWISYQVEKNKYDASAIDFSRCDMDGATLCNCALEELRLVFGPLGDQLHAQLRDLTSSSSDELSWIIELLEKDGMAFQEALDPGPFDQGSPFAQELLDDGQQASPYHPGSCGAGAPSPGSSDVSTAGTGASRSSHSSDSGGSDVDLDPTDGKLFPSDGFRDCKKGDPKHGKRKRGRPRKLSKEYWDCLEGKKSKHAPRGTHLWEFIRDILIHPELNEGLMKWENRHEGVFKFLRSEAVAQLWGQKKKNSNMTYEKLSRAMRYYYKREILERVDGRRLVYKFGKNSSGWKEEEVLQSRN
Procedure, shortened: as §1

ETV1 = ETV1 (Homo sapiens, UniProt P50549 1-477)
Procedure, shortened: as §1

ERF = target: T6, ERF (Homo sapiens, UniProt P50548 1-548)
T6 sequence: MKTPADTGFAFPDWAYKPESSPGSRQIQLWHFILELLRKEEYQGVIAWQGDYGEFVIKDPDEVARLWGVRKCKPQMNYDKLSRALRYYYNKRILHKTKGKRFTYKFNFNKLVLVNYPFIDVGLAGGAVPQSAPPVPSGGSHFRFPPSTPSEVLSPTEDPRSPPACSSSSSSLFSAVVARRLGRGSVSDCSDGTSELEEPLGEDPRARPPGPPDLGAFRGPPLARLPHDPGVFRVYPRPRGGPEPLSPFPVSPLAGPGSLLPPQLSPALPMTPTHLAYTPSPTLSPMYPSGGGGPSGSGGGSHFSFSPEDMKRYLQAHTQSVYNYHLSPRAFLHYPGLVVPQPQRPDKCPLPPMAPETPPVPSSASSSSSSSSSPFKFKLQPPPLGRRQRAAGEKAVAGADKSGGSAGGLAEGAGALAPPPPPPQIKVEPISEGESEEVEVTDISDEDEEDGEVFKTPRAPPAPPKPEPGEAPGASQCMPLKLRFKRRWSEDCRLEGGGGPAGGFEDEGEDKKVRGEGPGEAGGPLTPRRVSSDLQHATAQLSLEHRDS
Procedure, shortened: as §1

ETV3L = target: T7, ETV3L (Homo sapiens, UniProt Q6ZN32 1-361)
T7 sequence: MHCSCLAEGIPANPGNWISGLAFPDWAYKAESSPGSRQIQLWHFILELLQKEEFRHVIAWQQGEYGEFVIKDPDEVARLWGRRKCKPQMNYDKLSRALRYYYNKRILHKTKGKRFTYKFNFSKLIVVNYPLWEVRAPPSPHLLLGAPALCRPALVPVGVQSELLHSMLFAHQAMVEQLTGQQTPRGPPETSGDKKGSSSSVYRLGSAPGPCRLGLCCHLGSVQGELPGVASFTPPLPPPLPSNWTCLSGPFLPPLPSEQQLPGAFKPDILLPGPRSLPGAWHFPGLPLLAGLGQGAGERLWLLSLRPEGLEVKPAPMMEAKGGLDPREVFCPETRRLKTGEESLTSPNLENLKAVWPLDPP
Procedure, shortened: as §1

ETS2 = target: T8, ETS2 (Homo sapiens, UniProt P15036 1-469)
T8 sequence: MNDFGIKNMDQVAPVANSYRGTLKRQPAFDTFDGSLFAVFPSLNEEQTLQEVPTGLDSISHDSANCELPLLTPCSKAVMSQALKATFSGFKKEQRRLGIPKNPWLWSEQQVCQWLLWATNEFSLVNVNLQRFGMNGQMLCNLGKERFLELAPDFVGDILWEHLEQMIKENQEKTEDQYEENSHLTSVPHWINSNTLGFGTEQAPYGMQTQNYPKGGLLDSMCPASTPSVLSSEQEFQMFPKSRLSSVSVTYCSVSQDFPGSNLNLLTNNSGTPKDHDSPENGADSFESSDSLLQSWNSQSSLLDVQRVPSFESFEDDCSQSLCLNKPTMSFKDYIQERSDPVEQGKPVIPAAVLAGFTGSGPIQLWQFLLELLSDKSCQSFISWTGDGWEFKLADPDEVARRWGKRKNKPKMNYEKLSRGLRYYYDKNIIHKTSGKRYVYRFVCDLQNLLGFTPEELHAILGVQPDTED
Procedure, shortened: as §1

SPDEF = target: T9, SPDEF (Homo sapiens, UniProt O95238 1-335)
T9 sequence: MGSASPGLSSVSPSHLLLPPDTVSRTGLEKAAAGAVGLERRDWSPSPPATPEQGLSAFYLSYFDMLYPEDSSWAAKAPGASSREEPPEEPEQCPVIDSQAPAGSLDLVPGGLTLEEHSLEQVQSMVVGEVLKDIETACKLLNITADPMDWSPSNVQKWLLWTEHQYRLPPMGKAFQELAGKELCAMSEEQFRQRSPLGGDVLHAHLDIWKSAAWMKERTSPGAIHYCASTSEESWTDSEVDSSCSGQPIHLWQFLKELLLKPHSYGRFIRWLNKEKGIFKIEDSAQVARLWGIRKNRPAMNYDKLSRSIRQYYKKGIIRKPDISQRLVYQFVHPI
Procedure, shortened: as §1

ETV7 = target: T10, ETV7 (Homo sapiens, UniProt Q9Y603 1-341)
T10 sequence: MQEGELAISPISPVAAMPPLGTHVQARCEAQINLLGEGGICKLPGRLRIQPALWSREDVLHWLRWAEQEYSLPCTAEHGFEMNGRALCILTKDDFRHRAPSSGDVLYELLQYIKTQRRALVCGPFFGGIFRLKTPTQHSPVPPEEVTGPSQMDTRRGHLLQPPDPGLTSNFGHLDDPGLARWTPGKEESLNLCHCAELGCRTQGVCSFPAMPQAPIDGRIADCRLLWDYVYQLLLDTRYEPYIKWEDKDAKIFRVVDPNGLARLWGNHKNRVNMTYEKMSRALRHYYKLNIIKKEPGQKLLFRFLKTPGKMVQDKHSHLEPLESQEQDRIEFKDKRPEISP
Procedure, shortened: as §1

ELF5 = target: T11, ELF5 (Homo sapiens, UniProt Q9UKW6-2 1-255)
T11 sequence: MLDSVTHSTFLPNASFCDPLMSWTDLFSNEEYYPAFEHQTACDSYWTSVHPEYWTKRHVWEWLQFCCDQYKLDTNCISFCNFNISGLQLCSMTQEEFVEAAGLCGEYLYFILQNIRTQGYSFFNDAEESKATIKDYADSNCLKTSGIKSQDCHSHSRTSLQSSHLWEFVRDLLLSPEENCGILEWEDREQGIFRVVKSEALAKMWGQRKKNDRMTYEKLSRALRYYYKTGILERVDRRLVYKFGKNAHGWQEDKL
Procedure, shortened: as §1

ETV3 = target: T12, ETV3 (Homo sapiens, UniProt P41162-2 1-143)
T12 sequence: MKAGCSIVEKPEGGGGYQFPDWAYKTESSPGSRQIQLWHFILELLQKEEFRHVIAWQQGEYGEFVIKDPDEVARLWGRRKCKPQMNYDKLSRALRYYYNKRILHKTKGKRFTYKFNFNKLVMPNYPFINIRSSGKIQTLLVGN
Procedure, shortened: as §1

ETV6 = ETV6 (Homo sapiens, UniProt P41212 1-452)
Procedure, shortened: as §1

ETV6, sequence (P41212 whole entry): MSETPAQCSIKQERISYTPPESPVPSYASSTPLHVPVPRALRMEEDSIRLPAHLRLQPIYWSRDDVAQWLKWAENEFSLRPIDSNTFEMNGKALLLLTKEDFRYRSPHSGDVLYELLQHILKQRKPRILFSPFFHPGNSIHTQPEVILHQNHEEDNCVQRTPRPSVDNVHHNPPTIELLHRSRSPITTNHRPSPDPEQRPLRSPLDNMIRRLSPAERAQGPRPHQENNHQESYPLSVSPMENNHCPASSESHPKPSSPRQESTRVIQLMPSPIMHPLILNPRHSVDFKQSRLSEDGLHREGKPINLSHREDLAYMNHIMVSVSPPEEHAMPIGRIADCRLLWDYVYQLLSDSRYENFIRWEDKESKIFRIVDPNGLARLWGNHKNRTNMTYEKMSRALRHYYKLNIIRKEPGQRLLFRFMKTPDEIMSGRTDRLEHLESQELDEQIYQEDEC
ETV1, sequence (P50549 whole entry): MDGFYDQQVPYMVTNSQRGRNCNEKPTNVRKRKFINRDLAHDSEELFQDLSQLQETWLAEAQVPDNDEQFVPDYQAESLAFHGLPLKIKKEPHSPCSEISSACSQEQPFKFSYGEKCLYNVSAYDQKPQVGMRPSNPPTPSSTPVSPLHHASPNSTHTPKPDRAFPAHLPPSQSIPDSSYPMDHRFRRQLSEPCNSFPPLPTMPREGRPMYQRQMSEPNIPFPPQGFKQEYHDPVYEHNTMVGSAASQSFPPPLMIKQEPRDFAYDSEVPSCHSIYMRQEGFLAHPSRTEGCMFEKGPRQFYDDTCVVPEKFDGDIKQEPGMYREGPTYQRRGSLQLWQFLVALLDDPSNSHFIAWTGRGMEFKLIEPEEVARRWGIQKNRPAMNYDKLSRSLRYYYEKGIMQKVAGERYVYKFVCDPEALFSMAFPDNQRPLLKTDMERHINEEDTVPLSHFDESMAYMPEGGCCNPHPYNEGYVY
ELF4, sequence (Q99607 whole entry): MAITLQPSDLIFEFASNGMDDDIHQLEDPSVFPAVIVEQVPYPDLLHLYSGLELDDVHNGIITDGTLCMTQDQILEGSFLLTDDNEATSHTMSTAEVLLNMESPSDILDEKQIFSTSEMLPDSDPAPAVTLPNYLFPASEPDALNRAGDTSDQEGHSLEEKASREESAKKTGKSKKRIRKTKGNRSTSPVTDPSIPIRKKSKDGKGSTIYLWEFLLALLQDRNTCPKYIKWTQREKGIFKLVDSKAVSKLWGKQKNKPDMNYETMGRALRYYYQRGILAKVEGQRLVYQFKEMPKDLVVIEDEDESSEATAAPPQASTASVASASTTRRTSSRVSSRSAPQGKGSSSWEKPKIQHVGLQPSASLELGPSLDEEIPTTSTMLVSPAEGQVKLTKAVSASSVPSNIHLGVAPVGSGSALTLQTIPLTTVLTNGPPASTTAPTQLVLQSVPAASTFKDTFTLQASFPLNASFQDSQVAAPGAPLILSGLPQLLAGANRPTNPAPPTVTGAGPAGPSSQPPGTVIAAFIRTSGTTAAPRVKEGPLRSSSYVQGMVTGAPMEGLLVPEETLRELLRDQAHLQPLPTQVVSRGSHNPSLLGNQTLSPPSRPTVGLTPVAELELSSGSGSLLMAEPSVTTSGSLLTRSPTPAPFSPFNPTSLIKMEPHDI
ETV5, sequence (P41161 whole entry): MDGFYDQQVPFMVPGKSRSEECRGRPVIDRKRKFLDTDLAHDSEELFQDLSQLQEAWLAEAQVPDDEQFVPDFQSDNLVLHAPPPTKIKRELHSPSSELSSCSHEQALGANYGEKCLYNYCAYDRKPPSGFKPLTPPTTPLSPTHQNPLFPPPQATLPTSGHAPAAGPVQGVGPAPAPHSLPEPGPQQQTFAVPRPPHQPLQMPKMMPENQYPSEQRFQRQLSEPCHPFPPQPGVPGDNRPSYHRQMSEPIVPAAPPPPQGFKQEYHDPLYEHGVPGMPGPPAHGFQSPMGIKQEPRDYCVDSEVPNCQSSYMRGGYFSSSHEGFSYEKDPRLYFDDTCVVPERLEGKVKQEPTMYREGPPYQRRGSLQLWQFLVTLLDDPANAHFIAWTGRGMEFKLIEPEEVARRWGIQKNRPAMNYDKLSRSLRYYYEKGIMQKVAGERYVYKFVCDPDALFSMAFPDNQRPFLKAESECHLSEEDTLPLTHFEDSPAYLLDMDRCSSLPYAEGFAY

In the case of ACACCC, the binding signal (FEV) is reported as 1.08 fold enrichment (6-mer frequency, TF over GST control), the binding signal (ETV5) is reported as 1.08 fold enrichment (6-mer frequency, TF over GST control) and the binding signal (SPIC) is reported as 1.19 fold enrichment (6-mer frequency, TF over GST control). For the same sequence, the binding signal (ELF4) was 1.07 fold enrichment (6-mer frequency, TF over GST control), the binding signal (ELK4) was 1.05 fold enrichment (6-mer frequency, TF over GST control) and the binding signal (ETV2) was 1.07 fold enrichment (6-mer frequency, TF over GST control). For the same sequence, the binding signal (ELF3) was 1.01 fold enrichment (6-mer frequency, TF over GST control), the binding signal (ETV1) was 1.14 fold enrichment (6-mer frequency, TF over GST control) and the binding signal (ERF) was 1.17 fold enrichment (6-mer frequency, TF over GST control). For the same sequence, the binding signal (ETV3L) was 1.18 fold enrichment (6-mer frequency, TF over GST control), the binding signal (ETS2) was 1.09 fold enrichment (6-mer frequency, TF over GST control) and the binding signal (SPDEF) was 1.21 fold enrichment (6-mer frequency, TF over GST control). The binding signal (ETV7) was 1.09 fold enrichment (6-mer frequency, TF over GST control), the binding signal (ELF5) was 1.12 fold enrichment (6-mer frequency, TF over GST control) and the binding signal (ETV3) was 1.14 fold enrichment (6-mer frequency, TF over GST control). The binding signal (ETV6) was 1.01 fold enrichment (6-mer frequency, TF over GST control).
